BioA inh = inhibitors of Mycobacterium tuberculosis BioA enzyme; actives 0.096% (n = 360,000); inhibition, % at 9.99 µM; AID 602481; purified M. tuberculosis BioA enzyme, plate reader; in the data active = inhibition above about 40%; inconclusive = no clear call, values can overlap the other calls
FBA Mtb inh = Mtb fructose-bisphosphate aldolase inhibition; purified M. tuberculosis FBA, fluorescence read-out; inhibition, % at 1 µM; actives 2.3% (n = 360,000); P9WQA3; AID 588726; in the data active = inhibition above about 27%;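 also: 0% = vehicle and 100% = reference inhibitor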
Target sequence (P9WQA3 whole entry, looked up): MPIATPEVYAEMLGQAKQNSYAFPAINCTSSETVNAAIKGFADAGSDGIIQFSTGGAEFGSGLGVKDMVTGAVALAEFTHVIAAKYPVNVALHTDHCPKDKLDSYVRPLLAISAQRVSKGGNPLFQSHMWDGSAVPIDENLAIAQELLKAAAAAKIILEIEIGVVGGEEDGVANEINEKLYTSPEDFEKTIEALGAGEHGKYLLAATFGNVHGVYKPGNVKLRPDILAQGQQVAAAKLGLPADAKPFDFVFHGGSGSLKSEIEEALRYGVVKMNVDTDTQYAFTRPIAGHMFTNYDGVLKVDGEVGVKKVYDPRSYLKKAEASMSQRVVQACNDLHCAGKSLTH
Mtb hypoxia rep = Mtb hypoxia fluorescent reporter inhibition; M. tuberculosis hypoxia-regulated fluorescent reporter, fluorescence; fluorescence inhibition, % (concentration not given with the values); actives 0.1% (n = 300,000); in the data active = fluorescence inhibition mostly above about 23%, no sharp cut-off; inactive = mostly below about 17%
FadD28 FP inh = inhibitors of Mycobacterium tuberculosis FadD28 bisubstrate binding; FadD28 bisubstrate probe binding, fluorescence polarization; inhibition, % at 12.5 µM; actives 0.22% (n = 360,000); AID 588549; in the data active = inhibition above about 8.5%, passing the limit was not always enough; inconclusive = no clear call, values can overlap the other calls
GDH-TPI counter = inhibits GDH-TPI coupling enzymes, artifact for Mtb FBA screen; GDH-TPI coupled enzyme counterscreen, NADH absorbance; inhibition, % at 4.8 µM; actives 1.2% (n = 360,000); AID 588335; in the data active = inhibition above about 30%;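 also: 0% = DMSO wells and 100% = wells lacking the enzyme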
* hit, by the source's call; ? = inconclusive; / = no result given; + = active, no number. The list is not random: actives were taken first. Their share in the collection is about 2.9%.

SMILES	BioA inh	FBA Mtb inh	Mtb hypoxia rep	FadD28 FP inh	GDH-TPI counter
O=c1[nH]c(=S)c2ncn(-c3ccccc3)c2[nH]1	-2.9	1.9	4.5	0.5	31.2*
CC(Oc1ccc2c(-c3ccccc3)cc(=O)oc2c1)C(=O)NCC1CCC(C(=O)O)CC1 (stereo not given)	2.6	-0.6	/	-3.5	20.6
C/C(=N\Nc1ccc(Cl)c(C(=O)O)c1)c1ccc(N2CCOCC2)cc1	-0.5	-2.7	/	1.9	30.9*
O=C(O)c1ccc(-c2ccc(/C=C3\NC(=O)N(Cc4ccc(Cl)cc4)C3=O)o2)cc1Cl	2.3	6.1	5.7	16.5*	21.1
CN(C)c1ccc(/C=C2/C(=N\O)C3CCN2CC3)cc1	-2.7	0.8	/	-0.3	51.7*
CCOC(=O)C(=NNc1ccccc1OC)N1CCCc2ccccc21	/	/	9.8	/	/
CCCN1C[C@H](C)[C@@H](OC)CN(C)C(=O)c2ccc(NC(=O)Nc3c(C)noc3C)cc2OC[C@@H]1C	0.8	/	/	/	/
O=c1oc2c(CN3CCCCC3)c(O)ccc2c2c1CCCC2	3.1	+	14.1	-1.4	23.7
C/C(=N\NC(=O)c1ccc(F)cc1)c1ccc(N2CCOCC2)cc1	/	1.6	/	0.8	17.9
NC(=O)c1cc2ccc(O)cc2oc1=NCc1ccccc1	-5.9	+	-2.5	-2.1	14.8
ClCCN(CCCl)c1ccc(C=Cc2ccncn2)cc1	-3.1	0.2	12.0	-2.0	11.5
O=C(N[C@@H]1CC[C@H](CCNS(=O)(=O)c2cccc(Cl)c2)O[C@@H]1CO)c1ccc(F)cc1	-0.8	/	/	/	/
CN1/C(=C/C=N/n2cnnc2)C(C)(C)c2ccccc21	/	3.5	/	-3.5	45.1*
Cc1ccc(-c2cc(C(=O)O)c3sc(N4CCCCC4)nc3n2)cc1	/	163.2*	1.9	-4.5	14.0
CCC(=O)NC(=S)Nc1cccc(-c2nc3ncccc3o2)c1	/	-1.2	-9.0	-2.9	9.8
CCOC(=O)c1cc2c(=O)[nH]ccc2nc1C	0.0	119.5*	17.6	-3.6	7.2
C[C@H]1CN([C@@H](C)CO)C(=O)c2cc(NC(=O)CCC(F)(F)F)ccc2O[C@@H]1CN(C)CC1CC1	0.9	/	/	/	/
O=C(/C=C/c1ccc(Cl)cc1)NC(=S)Nc1ccccc1C(=O)O	/	6.1	14.6	-4.8	38.0*
COc1cc(/C=N\NC(=O)c2ccc(-c3ccccc3)cc2)cc(Br)c1O	-1.2	1.6	/	-2.3	26.3
C[C@@H]1CN([C@H](C)CO)C(=O)c2cc(N(C)C)ccc2O[C@@H]1CN(C)S(=O)(=O)c1cccs1	-0.8	/	/	/	/
COc1ccccc1/C=C/C=N/NC(=O)c1ccco1	0.9	3.2	/	-7.0	36.8*
C[C@H](CO)N1C[C@H](C)[C@@H](CN(C)Cc2cccnc2)Oc2ncc(-c3cccc(F)c3)cc2C1=O	4.2	/	/	/	/
O=C(CNC(=O)c1ccc(F)cc1)N/N=C/c1ccc(O)c([N+](=O)[O-])c1	/	-2.9	/	0.2	36.7*
N#Cc1c(N)n(CCCN2CCOCC2)c2nc3ccccc3nc12	-4.2	192.3*	/	-0.4	18.2
OC1(C#Cc2c(-c3ccsc3)oc3ccc(N4CCOCC4)cc23)CCCCC1	-1.7	24.2	-0.6	-3.7	17.5
SMILES	BioA inh	FBA Mtb inh	Mtb hypoxia rep	FadD28 FP inh	GDH-TPI counter
S=c1[nH]nc(-c2cc3ccccc3o2)n1Cc1ccccc1	8.7	132.1*	-0.6	-0.1	19.8
O=c1cc(CN2CCN(S(=O)(=O)c3cccc(Cl)c3)CC2)c2ccc(O)cc2o1	2.2	118.2*	-1.0	-0.6	0.6
CCn1c(CSc2nnc3ccccn23)nc2cc(C(=O)O)ccc21	-0.2	6.7	-3.6	13.3*	1.5
COc1ccc(-n2c(C)nn(C)c2=O)cc1	-1.2	-3.2	-1.3	-0.5	6.5
COCC(=O)N(C)C[C@@H]1Oc2ncc(-c3ccccc3F)cc2C(=O)N([C@@H](C)CO)C[C@@H]1C	2.3	/	/	/	/
O=C(CCSc1nnc(-c2ccccc2)o1)N1CCOCC1	/	4.6	40.4*	-1.2	3.7
CO[C@@H]1CN(C)C(=O)c2cc(NS(=O)(=O)c3cn(C)cn3)ccc2OC[C@H](C)N(CC2CC2)C[C@@H]1C	0.3	/	/	/	/
Cc1ccc(-c2nc3cc(NC(=O)C(C)C)ccc3o2)cc1	-1.8	181.2*	/	-2.9	-1.7
CCCCCCc1nc2ccccc2c(=O)n1N	1.1	135.7*	/	-2.0	13.7
NC(=S)N/N=C/c1ccc(-c2ccc(SC(F)F)cc2)o1	0.3	8.6	/	-0.7	44.8*

Bioassay records (PubChem BioAssay)
